D1 PAM = potentiators of human D1 dopamine receptor. 0.036% of 360,000 active. potentiation, % at 10 µM. HEK293 TREx D1 cells, calcium flux, dopamine EC20 potentiation; in the data active means potentiation above about 30%; further: 0% is about no effect
USP1-UAF1 inh = inhibitors of human USP1/UAF1 deubiquitinase; O94782; recombinant USP1/UAF1, Ub-Rhodamine cleavage fluorescence; Potency, µM (highest dose often 57.1 µM), inactives show at the top dose activity change, negative = inhibition, actives largely listed as inhibitors; 0.23% of 390,000 active; AID 743255; active means well fitted inhibition curve with a large enough effect; inconclusive means small, poorly fitted or top-dose-only effect; inactive means no such curve, though single readings can be large or run the other way; further: potency means the concentration at half of the fitted maximal effect; on the % scale 0 is the no-effect control and ±100 the full control effect; nearly all actives have a fitted effect of over 60% in size
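In this screen, compounds sit with the deubiquitinase complex (1nM) for 15 min at room temperature before Ub-Rho is added at 150nM final. Fluorescence rise is then followed for 6 reads every 60 seconds.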
TRHR agonist = TRH receptor (human) agonism; TRHR cells, calcium flux fluo-8, FDSS agonist mode; activation, % at 2 µM; 0.18% of 360,000 active; AID 493084; further: 0% is about no effect
Target sequence (P34981 whole entry, looked up): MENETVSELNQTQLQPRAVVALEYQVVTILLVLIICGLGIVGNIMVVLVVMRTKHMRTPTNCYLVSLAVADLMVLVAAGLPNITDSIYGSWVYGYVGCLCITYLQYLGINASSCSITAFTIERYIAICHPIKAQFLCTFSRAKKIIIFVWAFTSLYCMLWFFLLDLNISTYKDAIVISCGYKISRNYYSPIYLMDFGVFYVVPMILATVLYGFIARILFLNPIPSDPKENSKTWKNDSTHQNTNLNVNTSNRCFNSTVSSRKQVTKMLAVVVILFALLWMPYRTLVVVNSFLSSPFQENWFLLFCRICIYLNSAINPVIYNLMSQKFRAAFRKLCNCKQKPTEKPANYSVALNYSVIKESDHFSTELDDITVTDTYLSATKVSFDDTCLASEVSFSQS
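Agonist-mode FDSS calcium read (Ex 480/Em 530, 1 s cycles) in 1536-well TRHR cells with fluo-8 dye, after 10-cycle baseline and 23 nL compound addition; TRH at EC20 (10 nM final) added afterwards for the enhancer phase.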
D1 agonist = human D1 receptor agonism; P21728; HEK293 T-REx D1 cells, calcium flux, agonist mode; activation, % at 2 µM; 1% of 360,000 active; AID 504660; further: 0% is about no effect
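Inducible HEK293 T-REx D1 cells, force-coupled to calcium signalling, were plated at 4000 cells/well with tetracycline and held overnight at 30 C. After no-wash calcium dye loading, compound-evoked calcium rise over 180 s flagged agonists.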
D1 antag = blocks dopamine activation of the human D1 receptor. activity change, negative = inhibition, % at 10 µM. 3.2% of 360,000 active. HEK293 TREx D1 cells, calcium flux, dopamine EC80; stronger effect = lower value. P21728. AID 504652; in the data active means activity change below about -30%; further: on the % scale 0 is the no-effect control and ±100 the full control effect
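Kinetic fluorescence of a calcium dye serves as the read-out. D1-expressing Hek293 Trex cells, induced overnight at 30 C, are exposed to compound for 180 s before an EC80 dopamine addition, then read 180 s further.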
TRHR enhancer = TRH receptor (human) allosteric enhancement | P34981 | TRHR cells, fluo-8 calcium fluorescence, EC20 TRH enhancement | enhancement, % at 2 µM | 0.66% of 360,000 active | AID 493056; in the data active means enhancement above about 30%; further: 0% is about no effect
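Enhancer read-out: after compound pinning and an initial kinetic agonist-mode read, an EC20 of TRH (10 nM final) was injected and fluo-8 calcium signal (Ex 480/Em 530) followed at 1 s/cycle for 100 cycles in TRHR-expressing cells.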
* hit, by the source's call; ? = inconclusive; . = not tested or not shown. Rows were chosen to be rich in hits. Some 4.4% of all compounds tested hit in one or more screens of this group. Unless noted, no stated cut-off is given here; in the data, active means activation above about 30%; inactive means the rest.

SMILES	D1 PAM	USP1-UAF1 inh	TRHR agonist	D1 agonist	D1 antag	TRHR enhancer
CC(C)(C)OC(=O)N[C@@H](Cc1ccccc1)c1nnc(S(=O)(=O)Cc2ccccc2)o1	-11.7	.	2.8	5.3	-47.5*	-12.3
O=C(Nc1cc(S(=O)(=O)N2CCCCC2)ccc1O)c1ccccc1NS(=O)(=O)c1ccc(F)cc1	-7.5	-3.1%	0.8	5.0	-25.1	3.9
Cn1c(C(=O)Nc2ccc3c(c2)OCCO3)cc2sccc21	-6.0	-7.5%	-0.3	-0.3	18.0	-2.5
CCN(CC)c1ccc(/C=C(\C#N)C(=O)NCc2ccco2)cc1	-8.1	.	27.2	47.9*	-12.3	2.7
COc1ccc(S(=O)(=O)NCC(c2ccco2)N2CCN(c3ccccc3F)CC2)cc1OC (configuration not stated)	-1.9	9.3%	-0.3	-2.9	.	-6.4
Cc1c(C(=O)NCCc2ccccc2)cccc1-n1cnc2cccnc21	-2.9	-23.4%	0.1	-1.1	-32.0*	0.8
COCCn1c(C)cc(O)c(C(c2ccccc2Cl)N2CCN(c3ccccc3)CC2)c1=O (configuration not stated)	-0.5	-31.5%	0.3	1.0	-1.1	-0.6
CCOC(=O)c1sc(Nc2nc3c(F)cccc3s2)cc1C	-2.0	-18.8%	0.7	1.3	-4.8	-3.7
NC(=O)c1ccc[n+](CC(=O)c2ccc(Cl)c(Cl)c2)c1	-3.8	-3.5%	0.3	-0.7	-83.3*	3.5
COC(=O)c1sc2cccc(F)c2c1S(=O)(=O)NCc1ccc(Cl)cc1	-4.5	-23.8%	0.2	4.0	3.5	0.4
O=C(c1cc2c(s1)-c1ccccc1OC2)N1CCc2ccccc2C1	-7.8	-14.0%	2.2	1.4	-54.3*	-1.3
CCc1ccc(-n2c(C)nc3cc(C(=O)NCCc4ccccc4)ccc32)cc1	-0.7	-17.4%	-0.2	-0.1	6.0	4.2
Cc1nn(CC(=O)NC2CC2)c(=O)c2cc3ccccc3n12	1.6	8.9%	0.0	0.1	18.6	1.0
CCOC(=O)c1ccc(NC(=O)CCn2c(=O)c3cccn3c3cccnc32)cc1	-3.5	-10.2%	-0.3	2.2	-13.1	5.2
Cc1nc(-c2coc3cc(O)c(C)cc3c2=O)cs1	-1.0	-16.6%	0.6	-2.2	-50.5*	-6.7
COc1ccc(F)cc1S(=O)(=O)N1CCCN(S(=O)(=O)c2cc(F)ccc2OC)CC1	0.2	-19.3%	0.8	8.6	-30.4*	-3.6
CCCc1ccc(C#N)c(SC2CC(=O)N(c3ccc(OC)cc3)C2=O)n1 (configuration not stated)	-2.0	-8.0%	-0.4	12.7	-45.0*	7.9
CCCn1c(CN(C)Cc2ccccc2)nc2c1c(=O)n(C)c(=O)n2C	0.1	-9.6%	-0.9	4.4	-43.0*	-3.5
COc1ccc(NC(=O)CSC2=NCCN2)cc1	-5.7	-12.0%	0.2	2.2	-30.3*	0.6
CC1(C)C2([N+](=O)[O-])CN3CC1([N+](=O)[O-])CN(C2)C3C(O)C(O)C(O)CO (configuration not stated)	-3.1	-2.5%	0.5	1.7	7.7	31.2*
COc1ccc(NC(=S)NCCc2c[nH]c3ccc(OC)cc23)c(OC)c1	-8.8	1.9%	-0.3	7.8	-18.9	-1.2
COc1cccc(N/C(N)=N/c2nc(C(F)(F)F)cc(C(F)(F)F)n2)c1	4.2	-26.4%	-0.2	6.0	-13.8	0.6
Cc1cccc(NC(=O)CSc2nc(-c3ccccc3)cc(=O)[nH]2)c1C	-4.5	11.4%	-0.2	-1.3	-1.8	-2.8
CC(C)(C)[C@H](NC(=O)c1ccc(N)c(Cl)c1)C(=O)N1CCC[C@H]1C(=O)N[C@H](C#N)Cc1nn[nH]n1	-4.1	.	0.6	1.9	-0.4	-6.1
Clc1ccc(OCCSCc2nc3ccccc3[nH]2)cc1	-3.8	-14.1%	0.0	21.4	-49.1*	2.4
SMILES	D1 PAM	USP1-UAF1 inh	TRHR agonist	D1 agonist	D1 antag	TRHR enhancer
COc1ccccc1Nc1nc2ccc(Cl)cc2nc1-n1nc(C)cc1C	5.5	-22.4%	1.3	3.2	13.0	2.0
CCOC(=O)c1cc2c(=O)n3ccccc3nc2n(CC(C)C)c1=NC(=O)C(C)Oc1ccccc1 (configuration not stated)	0.2	-9.5%	0.2	0.8	21.1	-5.8
N#Cc1nc(Nc2ccc(-c3ccccc3)cc2)nc(NC2CCCC2)n1	-5.1	.	0.8	5.5	20.6	0.9
COc1ccc(NC(=O)CN(C)C2CCCCC2)cc1Cl	3.2	-17.2%	1.8	3.0	-44.8*	-1.1
CCCN1CCc2c(sc(NC(=S)NC(=O)c3ccccc3)c2C#N)C1	2.2	-29.0%	22.4	45.0*	14.2	3.9
Cc1cc(C)nc(N2CCC(C(=O)O)CC2)n1	4.5	-1.3%	0.6	0.3	-31.7*	-2.8
Cc1cc(/C=N/Nc2ccc([N+](=O)[O-])cn2)c(C)n1-c1ccccc1	-2.2	-13.8%	2.5	3.4	.	0.2
Cc1cccc(N2CCN(CCCNC(=O)c3ccc(NC(=O)C4=CSCCO4)cc3)CC2C)c1 (configuration not stated)	-15.7	-4.7%	0.3	17.7	-39.8*	-6.1
CCN(CC)S(=O)(=O)c1ccc(NC(=O)c2ccccc2N(C)S(C)(=O)=O)cc1	-0.7	-4.5%	1.0	-0.2	-24.0	-1.2
CCOC(=O)c1ccc(-c2ccc(/C=C(\C#N)c3nc4ccc(C)cc4[nH]3)o2)cc1	0.7	8.0%	119.7*	269.6*	8.0	2.3
CCN(CC)c1nc2c(c(=O)[nH]c(=O)n2C)n1CCOc1ccccc1	35.0*	-5.0%	-1.3	6.8	4.7	25.2
COc1ccc(C(=O)C2CCCN(Cc3ccc(NC(C)=O)cc3)C2)cc1OC (configuration not stated)	-5.9	-10.7%	-0.4	-2.0	-33.0*	-2.6
O=C(NCc1ccccc1Cl)c1ccc(NC(=O)N2CCSc3ncccc32)cc1	1.3	-30.3%	0.2	0.8	5.3	-2.1
CC(OC(=O)c1cc(Br)ccc1O)C(=O)NC1(C#N)CCCCC1 (configuration not stated)	-7.0	-7.4%	2.6	36.3*	-12.9	-1.1
COc1ccccc1CNC(=O)c1oc2c(c1C)-c1nn(Cc3ccc(Cl)cc3)cc1CC2	-0.4	?	0.4	1.0	0.4	2.3
COc1cc(OC)c2c(-c3ccccc3)cc(=O)oc2c1C(CCN1CCN(c2ccccc2)CC1)c1ccc(N(C)C)cc1 (configuration not stated)	-7.7	-19.5%	0.5	3.8	-32.4*	3.8
CC(C)COP(=O)(c1ccc(N(C)C)cc1)C(O)c1cccnc1 (configuration not stated)	-5.2	-12.4%	-0.5	2.5	-86.5*	1.3
CCCNC(=O)c1ccccc1NC(=O)c1ccc(CSc2ccccc2)cc1	-8.0	-11.1%	-1.7	39.5*	-45.5*	4.8
CCOC(=O)c1cc(-c2ccc(C)cc2)n(CCC(=O)NCCc2ccc(C)cc2)c1C	-6.5	?	0.9	14.1	-15.9	-5.8
COC(=O)c1ccc(OCC2c3cc(OC)c(OC)cc3CCN2C(=O)c2ccccc2C)cc1 (configuration not stated)	-1.6	-23.4%	-0.5	-1.3	-10.7	23.7

Screening data: PubChem, National Center for Advancing Translational Sciences (NCATS)
